Measured values as given in PubChem BioAssay AID1211 (NMMLSC, 2008).
Calls of active or inactive are those of the source. The rule behind the calls is not given here.

molecular target: Estrogen receptor (Homo sapiens) (UniProt P03372); test: displacement of fluorescent estrogen from ERalpha – cell-based, Cos7 ERalpha-GFP, flow cytometry, primary screen (AID 1211); settings: fluorescent ligand competition, at 10 µM, stronger effect = higher value;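 note: 0% = DMSO vehicle wells and 100% = no E2-Alexa633 signal left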
Sequence (P03372 whole entry, looked up): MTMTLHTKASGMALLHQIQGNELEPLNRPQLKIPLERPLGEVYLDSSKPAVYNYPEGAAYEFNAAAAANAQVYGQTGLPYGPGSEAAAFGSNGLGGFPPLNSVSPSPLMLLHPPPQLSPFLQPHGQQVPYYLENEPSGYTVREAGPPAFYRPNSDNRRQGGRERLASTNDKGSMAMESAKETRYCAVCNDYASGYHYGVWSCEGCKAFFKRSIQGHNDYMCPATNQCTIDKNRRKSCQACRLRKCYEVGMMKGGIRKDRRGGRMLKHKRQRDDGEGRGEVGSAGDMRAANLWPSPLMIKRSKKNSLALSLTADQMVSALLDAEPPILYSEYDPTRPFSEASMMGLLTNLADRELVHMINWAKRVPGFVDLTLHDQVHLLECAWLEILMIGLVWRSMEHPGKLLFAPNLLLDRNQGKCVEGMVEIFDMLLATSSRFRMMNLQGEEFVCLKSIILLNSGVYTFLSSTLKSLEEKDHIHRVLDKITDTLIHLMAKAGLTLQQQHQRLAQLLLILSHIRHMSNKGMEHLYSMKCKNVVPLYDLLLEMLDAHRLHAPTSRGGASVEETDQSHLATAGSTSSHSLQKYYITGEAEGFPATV

| SMILES | inhibition of ligand binding |
| --- | --- |
| CCCCn1c(=O)[nH]c2nc3cc(N)ccc3nc2c1=O | 4% (inactive) |
| Cc1ccc(-c2nn3c(C)nnc3s2)cc1NC(=O)COc1ccc(Cl)cc1 | 38% (inactive) |
| COc1ccc(N=Cc2sc(O)c3ccccc23)cc1 | 37% (inactive) |
| COc1ccc(OC)c(N2C(=O)[C@@H]3C(c4ccccc4Cl)=NO[C@@H]3C2=O)c1 | 57% (inactive) |
| COc1cccc2c1NC(C(=O)O)C1CC=CC21 (stereo unspecified) | 38% (inactive) |
| O=S(=O)(c1cccc(-c2cn3cccnc3n2)c1)N1CCCCCC1 | 25% (inactive) |
| Cc1ccc(-n2c(=O)c(C#N)cc3c(=O)n4cccc(C)c4nc32)cc1 | 53% (inactive) |
| CN(/N=C/c1cccnc1)c1cnn(-c2ccc(F)c(Cl)c2)c(=O)c1Cl | 24% (inactive) |
| Nc1ccc2nn(-c3cccc4ccccc34)nc2c1 | 0% (inactive) |
| O=C(Nc1cccc(-c2cnc3ccccc3n2)c1)c1cccc(NC(=O)c2ccco2)c1 | 68% (active) |
| Cc1ccc(C2=Nc3ccccc3N=C(c3ccco3)C2)c(O)c1 | 2% (inactive) |
| O=C(OCC(=O)N1CCN(C(=O)c2ccco2)CC1)c1cc(-c2ccco2)nc2ccccc12 | 34% (active) |
| Cc1ccc(-c2csc(NC(=O)c3ccno3)n2)cc1 | 60% (inactive) |
| O=C1c2ccccc2NC(c2cccnc2)N1c1ccccc1F (stereo unspecified) | 14% (inactive) |
| CC1CCc2c(sc(NC(=O)c3ccc(Cn4cc([N+](=O)[O-])cn4)o3)c2C#N)C1 (stereo unspecified) | 44% (inactive) |
| O=C(Cn1ncc2c(=O)oc3ccccc3c21)Nc1nc2ccccc2s1 | 7% (inactive) |
| CC(C)C1Nc2c(O)cc(Cl)c([N+](=O)[O-])c2C2C=CCC21 (stereo unspecified) | 40% (inactive) |
| CCCCCCNC(=O)c1cc(-c2ccco2)nc2ccccc12 | 40% (inactive) |
| CCOC(=O)c1c(NC(=O)CSc2nnc(-c3ccccc3)o2)sc(C(C)=O)c1C | 21% (inactive) |

| SMILES | inhibition of ligand binding |
| --- | --- |
| O=C(c1cccs1)N1N=C(c2ccc(O)cc2)CC1c1ccccc1 (stereo unspecified) | 58% (inactive) |
| CCOc1cc(N2CCOCC2)c(OCC)cc1NC(=O)c1cc(-c2ccco2)nc2ccccc12 | 24% (inactive) |
| COc1ccc(OC)c(/C=N/c2oc(-c3ccco3)c(-c3ccco3)c2C#N)c1 | 25% (inactive) |
| CC(=O)Nc1ccc(N=Cc2nc(-c3ccc(C)cc3)oc2O)cc1 | 29% (inactive) |
| COC(=O)c1c(-c2ccncc2)csc1NC(=O)c1ccoc1C | 41% (inactive) |
| Nc1ccc(-c2cc(-c3ccc(N)cc3)nc(-c3ccccc3)n2)cc1 | 51% (inactive) |
| N=c1c(C(=O)NCc2ccc(F)cc2)cc2c(=O)n3ccccc3nc2n1Cc1cccnc1 | 44% (inactive) |
| O=S(=O)(NCc1csc(-c2cccnc2)n1)c1ccc(Cl)s1 | 45% (inactive) |
| COc1cc(C(C#N)N2N=C(c3ccccc3)CC2c2ccccc2)ccc1O (stereo unspecified) | 3% (inactive) |
| O=C(CSc1nnnn1-c1ccccc1)Nc1nsc(-c2ccc(Cl)cc2)n1 | 47% (inactive) |
| C/C(N)=C(/C#N)C(=O)CSc1nnc(COc2ccccc2Cl)o1 | 20% (inactive) |
| NC(=O)c1c(NC(=O)c2cc3ccccc3o2)sc2c1CCC2 | 43% (inactive) |
| COc1cc(/C=N/N2CCN(C3c4ccccc4-c4ccccc43)CC2)ccc1O | 36% (inactive) |
| COc1ccc(OC)c(NC(=O)c2cc(-c3ccc(C)cc3O)n[nH]2)c1 | 40% (inactive) |
| CC(=O)c1ccc(NCC(=O)N2CCN(c3ccccc3)CC2)cc1 | 58% (inactive) |
| CCn1nnc(NC(=O)CSc2ccc(Cl)cc2)n1 | 7% (inactive) |
| COc1ccc2c(c1)c(=O)oc1cc(OCC(=O)NC3CCCCC3)ccc12 | 60% (inactive) |
| Oc1ccc(-c2nc(-c3ccc(O)c(O)c3)cs2)cc1 | 68% (active) |
| O=C1CC(=O)N2N=C(c3ccc([N+](=O)[O-])cc3)SC2=N1 | 38% (inactive) |

same assay, conditions: fluorescent ligand competition, binding inhibition, at 0.1 µM, stronger effect = higher value

| SMILES | inhibition of ligand binding [%] |
| --- | --- |
| CCCCn1c(=O)[nH]c2nc3cc(N)ccc3nc2c1=O | 1 |
| Cc1ccc(-c2nn3c(C)nnc3s2)cc1NC(=O)COc1ccc(Cl)cc1 | 42 |
| COc1ccc(N=Cc2sc(O)c3ccccc23)cc1 | 36 |
| COc1ccc(OC)c(N2C(=O)[C@@H]3C(c4ccccc4Cl)=NO[C@@H]3C2=O)c1 | 24 |
| COc1cccc2c1NC(C(=O)O)C1CC=CC21 (stereo unspecified) | 9 |
| O=S(=O)(c1cccc(-c2cn3cccnc3n2)c1)N1CCCCCC1 | 48 |
| Cc1ccc(-n2c(=O)c(C#N)cc3c(=O)n4cccc(C)c4nc32)cc1 | 32 |
| CN(/N=C/c1cccnc1)c1cnn(-c2ccc(F)c(Cl)c2)c(=O)c1Cl | 15 |
| Nc1ccc2nn(-c3cccc4ccccc34)nc2c1 | 12 |
| O=C(Nc1cccc(-c2cnc3ccccc3n2)c1)c1cccc(NC(=O)c2ccco2)c1 | 23 |
| Cc1ccc(C2=Nc3ccccc3N=C(c3ccco3)C2)c(O)c1 | 26 |
| O=C(OCC(=O)N1CCN(C(=O)c2ccco2)CC1)c1cc(-c2ccco2)nc2ccccc12 | 77 |
| Cc1ccc(-c2csc(NC(=O)c3ccno3)n2)cc1 | 29 |
| O=C1c2ccccc2NC(c2cccnc2)N1c1ccccc1F (stereo unspecified) | 35 |
| CC1CCc2c(sc(NC(=O)c3ccc(Cn4cc([N+](=O)[O-])cn4)o3)c2C#N)C1 (stereo unspecified) | 39 |
| O=C(Cn1ncc2c(=O)oc3ccccc3c21)Nc1nc2ccccc2s1 | 22 |
| CC(C)C1Nc2c(O)cc(Cl)c([N+](=O)[O-])c2C2C=CCC21 (stereo unspecified) | 16 |
| CCCCCCNC(=O)c1cc(-c2ccco2)nc2ccccc12 | 44 |
| CCOC(=O)c1c(NC(=O)CSc2nnc(-c3ccccc3)o2)sc(C(C)=O)c1C | 33 |

| SMILES | inhibition of ligand binding [%] |
| --- | --- |
| O=C(c1cccs1)N1N=C(c2ccc(O)cc2)CC1c1ccccc1 (stereo unspecified) | 17 |
| CCOc1cc(N2CCOCC2)c(OCC)cc1NC(=O)c1cc(-c2ccco2)nc2ccccc12 | 4 |
| COc1ccc(OC)c(/C=N/c2oc(-c3ccco3)c(-c3ccco3)c2C#N)c1 | 19 |
| CC(=O)Nc1ccc(N=Cc2nc(-c3ccc(C)cc3)oc2O)cc1 | 60 |
| COC(=O)c1c(-c2ccncc2)csc1NC(=O)c1ccoc1C | 25 |
| Nc1ccc(-c2cc(-c3ccc(N)cc3)nc(-c3ccccc3)n2)cc1 | 12 |
| N=c1c(C(=O)NCc2ccc(F)cc2)cc2c(=O)n3ccccc3nc2n1Cc1cccnc1 | 26 |
| O=S(=O)(NCc1csc(-c2cccnc2)n1)c1ccc(Cl)s1 | 6 |
| COc1cc(C(C#N)N2N=C(c3ccccc3)CC2c2ccccc2)ccc1O (stereo unspecified) | 3 |
| O=C(CSc1nnnn1-c1ccccc1)Nc1nsc(-c2ccc(Cl)cc2)n1 | 8 |
| C/C(N)=C(/C#N)C(=O)CSc1nnc(COc2ccccc2Cl)o1 | 8 |
| NC(=O)c1c(NC(=O)c2cc3ccccc3o2)sc2c1CCC2 | 5 |
| COc1cc(/C=N/N2CCN(C3c4ccccc4-c4ccccc43)CC2)ccc1O | 15 |
| COc1ccc(OC)c(NC(=O)c2cc(-c3ccc(C)cc3O)n[nH]2)c1 | 5 |
| CC(=O)c1ccc(NCC(=O)N2CCN(c3ccccc3)CC2)cc1 | 18 |
| CCn1nnc(NC(=O)CSc2ccc(Cl)cc2)n1 | 10 |
| COc1ccc2c(c1)c(=O)oc1cc(OCC(=O)NC3CCCCC3)ccc12 | 60 |
| Oc1ccc(-c2nc(-c3ccc(O)c(O)c3)cs2)cc1 | 39 |
| O=C1CC(=O)N2N=C(c3ccc([N+](=O)[O-])cc3)SC2=N1 | 8 |
